Structures are written as SMILES. Active and inactive are the calls of the source.

Consider nine compounds from PubChem BioAssay.

Test [1] in a line: optical density shifts of acrAB sulA E. coli – strain DRC41, OD650, 48 h, E. coli filamentation inducer project, primary screen (AID 1152).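 Also: E. coli MC1000 strain DRC41 lacking acrAB efflux pump and sulA.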 The settings on record: higher = more signal, called active from +8 up or from −8 down.
The nature of test [2]: probe aLefty1 binding on compound microarray – biochemical, small-molecule microarray, 635/667 nm fluorescence, primary screen (AID 1153).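 Also: score merges spot fluorescence with signal-to-noise ratio from the scanned slide images.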 The settings on record: higher = more signal.
Test [3] is described as follows: plasmodial surface anion channel blockers, osmotic lysis – cell-based, P. falciparum Indochina, OD700, 1 h, primary screen (AID 1154). As to conditions: P. falciparum Indochina infected RBC osmotic lysis, higher = more signal, called active from +8 up or from −8 down.
The nature of test [4]: plasmodial surface anion channel blockers, osmotic lysis – cell-based, P. falciparum Indochina, OD700, 2 h, primary screen (AID 1155).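 Also: lysis reports solute entry through the parasite surface anion channel PSAC.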 The settings on record: P. falciparum Indochina infected erythrocytes, higher = more signal, called active from +8 up or from −8 down.
The nature of test [5]: changes in parasitized red cell lysis, either direction – P. falciparum Indochina, OD700, 3 h, PSAC antagonist project, primary screen (AID 1156). The settings on record: P. falciparum-infected erythrocytes, osmotic lysis, higher = more signal, called active from +8 up or from −8 down.
Test [6] is described as follows: plasmodial surface anion channel blockers, osmotic lysis – cell-based, P. falciparum Indochina, OD700, 18 h, primary screen (AID 1157). As to conditions: P. falciparum Indochina infected erythrocytes, osmotic lysis OD700, 18 h; higher = more signal, called active from +8 up or from −8 down.
A short description of test [7]: S6 kinase pathway phospho-S6 level changes – cell-based, A549, cytoblot, luminescence, serum-stimulated, primary screen (AID 1158).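 Also: serum-stimulated A549 lung adenocarcinoma cells; signal is phosphorylated S6 detected by cytoblot immunostaining with HRP secondary.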 The settings on record: 5 h, higher = more signal.
Test [8] addresses NADPH oxidase 2 (Homo sapiens) (UniProt P04839). Kind of test: compounds shifting NOX2 Amplex Red fluorescence – cell-based, HEK293-NOX2, PMA-stimulated, NOX inhibitor project, primary screen (AID 1159). Also: test concentration not given here. The settings on record: 45 min, higher = more signal, called active from +8 up or from −8 down.
Test [9] has as its target NADPH oxidase 4 (Homo sapiens) (UniProt Q9NPH5). Kind of test: compounds shifting NOX4 Amplex Red fluorescence – cell-based, HEK293-NOX4, tetracycline-induced, NOX inhibitor project, primary screen (AID 1160). As to conditions: HEK293-NOX4, Amplex Red H2O2 fluorescence, 45 min; higher = more signal, called active from +8 up or from −8 down.
Test [10] has as its target NADPH oxidase 5 (Homo sapiens) (UniProt Q96PH1). Put plainly: compounds shifting NOX5 Amplex Red fluorescence – cell-based, HEK293-NOX5, NOX inhibitor project, primary screen (AID 1161). The settings on record: HEK293-NOX5, ionomycin, 45 min, higher = more signal.
Test [11] can be described thus: compound effects on lung adenocarcinoma cell viability – A549, calcein-AM fluorescence, 48 h, basal, profiling panel (AID 1162). Also: test concentration not given here. The settings on record: higher = more signal.
The nature of test [12]: compound effects on differentiated 3T3-L1 adipocyte viability – cell-based, 3T3-L1 adipocytes, calcein-AM fluorescence, 48 h, basal, profiling panel (AID 1163). Also: test concentration not given here. As to conditions: 3T3-L1 adipocytes viability, higher = more signal.
Test [13] is described as follows: compound effects on hepatocellular carcinoma cell viability – HepG2, calcein-AM fluorescence, 48 h, basal, profiling panel (AID 1164). Also: test concentration not given here. As to conditions: higher = more signal.
Test [14] is described as follows: compound effects on multiple myeloma cell viability – MM1S, calcein-AM fluorescence, 48 h, basal, profiling panel (AID 1165). Also: test concentration not given here. As to conditions: higher = more signal.
A short description of test [15]: calcein-AM signal in unstimulated myeloma cells – cell-based, calcein-AM fluorescence, 48 h, PK04 Diversity Set, profiling panel (AID 1166).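 Also: cells grown under basal conditions without added stimulus; test concentration not given here.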 The settings on record: RPMI8226 myeloma viability, higher = more signal.
The nature of test [16]: JC-1 mitochondrial signal, unstimulated HepG2 cells – cell-based, JC-1 fluorescence, 24 h, 100 nL compound, profiling panel (AID 1167). Also: test concentration not given here. As to conditions: HepG2 mitochondrial potential, higher = more signal.
The nature of test [17]: JC-1 mitochondrial signal, unstimulated adipocytes – cell-based, JC-1 fluorescence, 3T3-L1 adipocytes, 24 h, 100 nL compound, profiling panel (AID 1168). Also: test concentration not given here. As to conditions: JC-1 mitochondrial fluorescence, higher = more signal, called active from +8 up or from −8 down.
Test [18] can be described thus: JC-1 mitochondrial signal, unstimulated myeloma cells – cell-based, JC-1 fluorescence, RPMI8226, 24 h, 100 nL compound, profiling panel (AID 1169). Also: test concentration not given here. The settings on record: JC-1 mitochondrial potential fluorescence, higher = more signal.
The nature of test [19]: JC-1 mitochondrial signal, unstimulated MM1S myeloma – cell-based, JC-1 fluorescence, 24 h, 100 nL compound, profiling panel (AID 1170). Also: test concentration not given here. The settings on record: MM1S mitochondrial potential, higher = more signal.
Test [20] in a line: resazurin metabolic signal in A549 cells – cell-based, resazurin fluorescence, 24 h, PK04 Diversity Set, profiling panel (AID 1171). Also: test concentration not given here. As to conditions: A549 viability, higher = more signal, called active from +8 up or from −8 down. (In general: The colour change of resazurin is a common sign of viable cells or microbes.)

NADPH oxidase 4 (Homo sapiens), sequence (Q9NPH5 whole entry, looked up): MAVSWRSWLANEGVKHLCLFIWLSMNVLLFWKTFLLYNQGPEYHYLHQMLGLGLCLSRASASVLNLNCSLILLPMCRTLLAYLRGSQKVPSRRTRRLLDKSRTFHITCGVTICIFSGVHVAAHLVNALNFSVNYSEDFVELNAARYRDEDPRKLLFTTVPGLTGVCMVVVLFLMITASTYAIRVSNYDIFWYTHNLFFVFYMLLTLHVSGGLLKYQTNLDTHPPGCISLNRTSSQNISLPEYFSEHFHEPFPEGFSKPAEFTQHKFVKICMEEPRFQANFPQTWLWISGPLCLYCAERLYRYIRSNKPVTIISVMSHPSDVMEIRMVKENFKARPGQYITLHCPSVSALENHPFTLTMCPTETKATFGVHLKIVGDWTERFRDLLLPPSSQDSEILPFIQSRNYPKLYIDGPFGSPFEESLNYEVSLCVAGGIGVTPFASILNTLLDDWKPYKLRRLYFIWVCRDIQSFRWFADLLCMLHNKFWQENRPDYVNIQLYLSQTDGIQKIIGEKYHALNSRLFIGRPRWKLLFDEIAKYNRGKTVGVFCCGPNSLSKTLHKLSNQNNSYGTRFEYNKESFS
NADPH oxidase 5 (Homo sapiens), sequence (Q96PH1 whole entry, looked up): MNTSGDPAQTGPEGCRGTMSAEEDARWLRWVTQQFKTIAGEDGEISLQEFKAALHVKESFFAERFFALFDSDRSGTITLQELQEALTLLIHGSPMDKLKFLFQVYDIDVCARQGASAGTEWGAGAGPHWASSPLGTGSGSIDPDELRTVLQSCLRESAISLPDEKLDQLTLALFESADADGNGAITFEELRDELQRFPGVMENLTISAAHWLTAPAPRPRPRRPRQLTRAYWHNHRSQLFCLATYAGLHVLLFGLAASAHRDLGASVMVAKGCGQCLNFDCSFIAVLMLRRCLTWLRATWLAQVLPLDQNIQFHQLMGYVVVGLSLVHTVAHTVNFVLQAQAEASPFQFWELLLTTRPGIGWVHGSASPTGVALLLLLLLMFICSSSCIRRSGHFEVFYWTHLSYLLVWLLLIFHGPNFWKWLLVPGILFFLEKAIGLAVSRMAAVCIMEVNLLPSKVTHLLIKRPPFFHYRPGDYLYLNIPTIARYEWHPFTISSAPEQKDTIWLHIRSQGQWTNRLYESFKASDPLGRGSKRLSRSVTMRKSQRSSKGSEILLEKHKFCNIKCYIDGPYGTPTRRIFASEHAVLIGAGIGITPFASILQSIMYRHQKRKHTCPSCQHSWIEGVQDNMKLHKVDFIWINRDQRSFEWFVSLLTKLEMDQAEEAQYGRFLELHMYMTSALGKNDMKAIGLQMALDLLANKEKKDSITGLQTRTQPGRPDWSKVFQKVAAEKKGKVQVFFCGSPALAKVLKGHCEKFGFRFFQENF
NADPH oxidase 2 (Homo sapiens), sequence (P04839 whole entry, looked up): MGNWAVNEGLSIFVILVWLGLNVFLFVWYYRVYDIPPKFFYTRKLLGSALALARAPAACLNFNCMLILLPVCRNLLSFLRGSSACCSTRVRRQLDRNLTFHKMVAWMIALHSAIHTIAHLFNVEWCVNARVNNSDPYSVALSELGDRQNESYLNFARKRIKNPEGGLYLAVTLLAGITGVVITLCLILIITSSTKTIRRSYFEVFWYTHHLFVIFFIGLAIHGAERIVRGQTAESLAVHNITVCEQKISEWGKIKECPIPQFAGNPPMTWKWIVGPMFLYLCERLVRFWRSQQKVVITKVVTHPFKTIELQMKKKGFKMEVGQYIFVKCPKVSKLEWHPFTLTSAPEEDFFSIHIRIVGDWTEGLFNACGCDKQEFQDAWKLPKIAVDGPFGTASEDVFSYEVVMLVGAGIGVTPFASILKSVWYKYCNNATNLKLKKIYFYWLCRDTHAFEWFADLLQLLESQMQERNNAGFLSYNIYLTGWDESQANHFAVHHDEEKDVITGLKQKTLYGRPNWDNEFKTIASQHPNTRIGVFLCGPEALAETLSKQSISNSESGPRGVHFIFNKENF

As for `CC(C)C(O)C1C=CC2C(=O)NC(=O)C2N1Nc1ccc(Cl)cc1Cl` (stereo not given), the z-score is -1.3 (inactive) in test [1]; 1.41 (inactive) in test [3]; 0.648 (inactive) in test [4]; -0.782 (inactive) in test [5]; 0.997 (inactive) in test [6]; -1.23 in [7]. In addition, the z-score is -0.714 (inactive) in test [8]; -4.39 (inactive) in [9]; -3.83 in [10]; -1.06 in test [11]; -0.699 in test [12]; -0.401 in test [13]. Besides, the z-score in test [14] is -0.687; in test [15], -0.644; in test [16], -2.25; in test [17], -1.12 (inactive); in [18] it was -0.161; in [19] it was -0.143. Further, the z-score in [20] is -0.883 (inactive). Moreover, in test [2], the composite z-score was -0.114.

For `COc1ccc([Si](C)(C)[C@H]2[C@H](CCO)O[C@@]3(C(=O)N(Cc4ccc(N(C=O)c5ccccc5)cc4)c4ccccc43)[C@@H]2C)cc1`, the z-score in test [1] is -0.208 (inactive); in test [3] it was 17.5 (active); in test [4], 5.72 (inactive); in test [5] it was -0.149 (inactive); in test [6] it was 1.87 (inactive); in test [7], 0.788. The z-score in test [8] was 0.118 (inactive); in [9] it was 0.859 (inactive); in test [10] it was 2.37; in test [11], -0.585; in test [12] it was -1.32; in [13] it was -2.76. The z-score in test [14] was -1.48; in test [15] it was -3.78; in test [16], 0.119; in test [17] it was -0.393 (inactive); in [18] it was -1.03; in test [19], -1.88. The z-score in test [20] was -1.68 (inactive). The compound further showed a composite z-score in test [2] of 0.0406.

Regarding `CCCC[C@@H]1C[C@H]1[C@@H](NC(=O)c1ccco1)c1ccc(-c2ccccc2)cc1`, the z-score in test [1] was -1.73 (inactive); in test [3], -0.38 (inactive); in [4] it was -0.912 (inactive); in test [5] it was 1.59 (inactive); in test [6] it was -1.91 (inactive); in [7], 1.28. Moreover, the z-score in test [8] was -4.04 (inactive); in test [9], -3.5 (inactive); in test [10], -2; in [11], -0.359; in test [12], 0.222; in test [13] it was -1.05. Besides, the z-score is -0.15 in test [14]; -1.03 in test [15]; -1.07 in [16]; -0.168 (inactive) in test [17]; -0.0532 in [18]; 0.0163 in test [19]. Moreover, the z-score in [20] was -1.04 (inactive). For the same compound, the composite z-score in test [2] was 0.142.

For `CC(=O)n1cc(C(O)C2C=CC3C(=O)N(c4ccccc4)C(=O)C3N2Nc2ccc([N+](=O)[O-])cc2)c2ccccc21` (stereo not given), the z-score is -1.2 (inactive) in test [1]; 17 (active) in test [3]; 3.57 (inactive) in test [4]; 1.13 (inactive) in test [5]; 0.954 (inactive) in [6]; -0.75 in test [7]. Further, the z-score in test [8] was -0.808 (inactive); in test [9], -2.56 (inactive); in [10] it was -1.91; in test [11] it was -0.456; in [12], -0.479; in test [13], -0.439. In addition, the z-score in [14] was -1.53; in test [15], -0.315; in [16] it was -1.75; in test [17] it was -1.2 (inactive); in [18] it was -0.412; in [19] it was 0.0885. Besides, the z-score in test [20] is -0.375 (inactive). The composite z-score in [2] turned out to be 0.272.

As for `C=C(COC)/C(=C/C[C@@H](OC(C)=O)c1ccc(OCCO)cc1)c1cnc2ccccc2c1`, the z-score was 2.11 (inactive) in test [1]; 20.2 (active) in test [3]; 3.53 (inactive) in test [4]; 0.844 (inactive) in test [5]; -0.282 (inactive) in [6]; 1.81 in test [7]. Moreover, the z-score in test [8] was -2.04 (inactive); in test [9] it was -0.287 (inactive); in [10], -1.08; in [11] it was 2.32; in test [12] it was 1.86; in test [13], 0.109. For the same compound, the z-score is -0.83 in test [14]; -0.175 in [15]; 2.42 in test [16]; -0.502 (inactive) in test [17]; -0.612 in test [18]; -0.701 in test [19]. Also, in test [20], the z-score is 0.0521 (inactive). Also, the composite z-score in [2] amounted to 0.127.

As to `CC(C)N1C(=O)C[C@@](C(=O)NCC(F)(F)F)(c2ccc([N+](=O)[O-])cc2)[C@H]1c1ccc(CO)cc1`, the z-score in test [1] was 1.09 (inactive); in test [3], 0.642 (inactive); in test [4], -0.558 (inactive); in test [5], 0.533 (inactive); in test [6], -1.68 (inactive); in test [7], 2.47. Also, the z-score in [8] is 0.271 (inactive); in test [9] it was 0.465 (inactive); in [10] it was -0.127; in test [11], 1.41; in [12], 1.13; in test [13], -0.0704. Also, the z-score is -0.464 in test [14]; -1.66 in test [15]; 0.868 in test [16]; -0.502 (inactive) in test [17]; -0.564 in [18]; -1.51 in [19]. Further, in test [20], the z-score was 0.201 (inactive). The composite z-score in test [2] is -0.101.

Turning to `O=C1OCCC/C=C\[C@H]2OC34C=CCN(Cc5ccccc5)C(=O)[C@H]3N(CCCO)C(=O)[C@@H]4C12` (stereo not given in full), the z-score in [1] is 0.616 (inactive); in test [3], 1.21 (inactive); in test [4], 0.486 (inactive); in test [5], -0.0156 (inactive); in test [6], 0.211 (inactive); in test [7], -0.506. The z-score in test [8] was 1.76 (inactive); in [9], -1.71 (inactive); in [10], 2.38; in test [11], -0.0592; in [12], -0.0687; in test [13], 0.556. The z-score in [14] is 1.58; in test [15] it was 0.438; in [16], 0.315; in [17] it was 0.478 (inactive); in test [18], 0.0319; in [19], 1.44. Besides, the z-score in [20] was 0.0483 (inactive). The compound also registered a composite z-score in [2] of 0.042.

On to `COC(=O)[C@@]1(Cc2ccc(OC)cc2)[C@H]2c3cc(C(=O)N(C)C)n(Cc4ccc(S(C)(=O)=O)cc4)c3C[C@H]2CN1C(=O)c1ccccc1`, for which the z-score in test [1] is -0.752 (inactive); in test [3], 1.85 (inactive); in [4], 0.451 (inactive); in test [5], 0.954 (inactive); in test [6], -0.336 (inactive); in test [7] it was 4.44. The z-score was 1.04 (inactive) in test [8]; 1.74 (inactive) in test [9]; -3.36 in test [10]; 2.88 in test [11]; 0.449 in test [12]; 1.13 in [13]. In addition, the z-score was 0.636 in [14]; 1.51 in test [15]; 3.14 in test [16]; -0.572 (inactive) in test [17]; 0.484 in test [18]; -1.11 in [19]. Also, the z-score in [20] was 0.0073 (inactive). Further, in test [2], the composite z-score worked out at 1.06.

For the compound `CCOC(=O)C[C@H]1[C@H](OC(=O)c2ccc(-c3ccccc3)cc2)[C@@H](NC(=O)Cc2ccc(OC)cc2)c2cc(OCCCO)ccc2N1C(=O)c1ccccc1`, the z-score in test [1] was -0.539 (inactive); in test [3], 1.84 (inactive); in [4], -0.259 (inactive); in test [5], 0.438 (inactive); in [6], 0.285 (inactive); in test [7], 1.3. The z-score in test [8] was -1.43 (inactive); in test [9] it was -1.72 (inactive); in [10] it was -0.795; in [11] it was -0.137; in [12], 0.533; in test [13], -0.42. Moreover, the z-score in test [14] was 0.57; in test [15], -0.432; in test [16], 1.37; in test [17] it was -1.03 (inactive); in test [18] it was 0.0293; in [19], -0.102. Also, the z-score in [20] was -0.657 (inactive). This compound also came in with a composite z-score in test [2] of 0.206.
